Assay outcomes (PubChem)
ASK1 inh – human ASK1 kinase inhibition, primary screen. Q99683. inhibition, % at 7.44 µM. hit rate 0.99% among 22,000. AlphaScreen MKK6 phosphorylation by ASK1, luminescence; in the data active = inhibition above about 35%;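 note: 0% = median of compound wells and 100% = no enzyme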
ULK1 primary – blocks human autophagy kinase ULK1; O75385; AlphaScreen Atg13 phosphorylation by ULK1, luminescence; inhibition, % at 5.96 µM; hit rate 1.9% among 30,000; AID 1259251; in the data active = inhibition above about 43%;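 note: 0% = median of compound wells and 100% = no enzyme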
Target sequence (O75385 whole entry, looked up): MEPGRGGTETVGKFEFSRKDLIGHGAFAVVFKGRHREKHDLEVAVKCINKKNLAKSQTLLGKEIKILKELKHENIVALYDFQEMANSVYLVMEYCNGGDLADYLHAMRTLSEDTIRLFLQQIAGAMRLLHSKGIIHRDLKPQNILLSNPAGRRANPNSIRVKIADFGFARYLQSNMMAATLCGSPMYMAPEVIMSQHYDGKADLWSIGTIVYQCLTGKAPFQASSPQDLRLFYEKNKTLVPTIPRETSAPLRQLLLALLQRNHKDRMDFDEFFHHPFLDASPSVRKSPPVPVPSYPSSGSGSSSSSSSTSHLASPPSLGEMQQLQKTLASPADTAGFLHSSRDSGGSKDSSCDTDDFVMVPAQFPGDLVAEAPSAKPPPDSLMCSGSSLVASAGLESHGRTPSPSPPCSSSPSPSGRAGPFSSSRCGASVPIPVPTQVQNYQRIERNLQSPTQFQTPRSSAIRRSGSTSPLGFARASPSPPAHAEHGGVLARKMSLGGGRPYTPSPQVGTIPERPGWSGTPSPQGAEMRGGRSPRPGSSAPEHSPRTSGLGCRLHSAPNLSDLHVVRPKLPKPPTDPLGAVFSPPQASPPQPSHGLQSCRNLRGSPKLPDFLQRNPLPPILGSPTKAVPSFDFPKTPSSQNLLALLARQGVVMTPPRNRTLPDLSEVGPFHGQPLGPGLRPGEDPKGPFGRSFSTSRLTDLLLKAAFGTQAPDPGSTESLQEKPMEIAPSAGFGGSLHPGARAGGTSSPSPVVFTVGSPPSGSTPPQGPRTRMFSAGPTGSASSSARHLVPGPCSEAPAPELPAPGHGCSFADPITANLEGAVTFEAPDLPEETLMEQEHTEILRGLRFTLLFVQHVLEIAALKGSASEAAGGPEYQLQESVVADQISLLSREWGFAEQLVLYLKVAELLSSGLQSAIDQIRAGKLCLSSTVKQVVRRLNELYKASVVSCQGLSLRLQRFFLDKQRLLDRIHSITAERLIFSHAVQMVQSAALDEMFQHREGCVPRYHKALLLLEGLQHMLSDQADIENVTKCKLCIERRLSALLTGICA
Active calls of the source: *; / = no result given. Compounds with a hit are over-represented: about 2.4% of the library has one in this group of screens.

SMILES	ASK1 inh	ULK1 primary
COc1cc2nc(Nc3ccc4ncccc4c3)nc(Nc3ccc(N4CCOCC4)cc3)c2cc1OC	9.7	2.2
COc1ccc(S(=O)(=O)/N=C2\C=CC(=O)C(Cl)=C2)cc1	/	44.1*
COc1cccc(CNS(=O)(=O)c2ccc(-c3ccnc4[nH]ccc34)cc2)c1	-6.1	22.3
CC(C)c1cc(C(C)C)c(CC(=O)NS(=O)(=O)Oc2c(C(C)C)cccc2C(C)C)c(C(C)C)c1	/	85.2*
Cc1ccc(S(=O)(=O)/N=C2/C(Cl)=C(Cl)C(=O)c3ccccc32)cc1	/	-2.4
Cc1ncn(-c2ccc(Nc3ncc(Cl)c(-c4cn[nH]c4)n3)cc2)n1	-43.4	72.6*
O=C(NCc1ccccc1)c1ccnc(N2CCCC2CO)c1 (centres undefined)	-5.5	3.5
CCOc1ccnc2c1c(=O)n(CC(=O)N1CCC(C)CC1)c(=O)n2C	/	7.7
CNC(=O)c1ccncc1Nc1cc(Nc2ccc3c(c2)CC(=O)N3)ncc1C(F)(F)F	11.2	56.2*
O=C(NCc1nc2ccccc2[nH]1)c1ccc2nc(NC3CCN(Cc4ccccc4)CC3)sc2c1	8.3	-7.6
CS(=O)(=O)c1ccc(N2CCN(c3ccccn3)CC2)c(F)c1	/	6.0
CCNc1ncc(C(=O)NCc2ccccc2)s1	-8.2	-9.2
CC(=O)Nc1ccc(Nc2nc(NC3CCC(O)CC3)nc3c2ncn3C(C)C)cc1 (centres undefined)	9.3	61.8*
NC(=O)c1ccc(-c2nc(Nc3ccc(N4CCOCC4)cc3)c3ncn(Cc4ccc(C(F)(F)F)cc4)c3n2)cc1	22.0	-0.1
Cc1cccc(N(C)C(=S)Oc2ccc3ccccc3c2)c1	/	5.2
NC(=O)c1ccc(Nc2cc(-c3ccc(Cl)cc3)ccn2)cc1	-0.8	-15.8
c1cc(Nc2nccc(Nc3ccc4c(c3)OCO4)n2)ncn1	24.1	4.5
CC(=O)Nc1ccc(Nc2nc(-c3ccc(N4CCOCC4)nc3)ncc2C)cc1	-2.6	58.6*
CCC(CC)(CC(=O)Nc1cccc(/C=C/c2nc(C3CCC3)cs2)c1)C(=O)O	/	8.0
COc1cccc2c1OCC(c1nc3ccc(-c4ccnc(N)n4)cc3[nH]1)C2 (centres undefined)	-3.2	-2.2
O=C(C1CC1)N1N=C(c2ccc(F)cc2)CC1(O)C(F)(F)F (centres undefined)	/	14.2
CC(C)N(CCNc1ccnc(NCc2ccc3c(c2)OCO3)n1)C(C)C	-9.7	-4.0
CC(=O)Nc1ccc(Nc2nc(Nc3ncccn3)nc3c2ncn3C(C)C)cc1	3.2	47.3*
OCC1CCCN1c1nc(Nc2ccc(N3CCOCC3)cc2)c2ncn(-c3ccccc3)c2n1 (centres undefined)	-37.3	61.2*
COc1cc2nc(Oc3ccccc3)nc(Nc3ccc(N4CCOCC4)cc3)c2cc1OC	2.2	-14.7
SMILES	ASK1 inh	ULK1 primary
CCc1nnc(N/N=C/c2ccccc2Cl)n1N	/	48.1*
N[C@@H](Cc1ccc(Cl)cc1)c1nc2ccc(-c3cn[nH]c3)cc2c(=O)[nH]1	5.8	16.4
CCCCC(CC)COC(=O)CC(C(=O)OCC(CC)CCCC)S(=O)(=O)O (centres undefined)	/	53.8*
CO/N=C(\C(=O)O)c1csc(NC(=O)CCl)n1	/	16.6
CC(=O)Nc1ccc(Nc2nc(-c3ccc(C(N)=O)cc3)nc3c2ncn3C(C)C)cc1	5.7	74.9*
c1cncc(Nc2nc(Nc3ccc(N4CCOCC4)cc3)c3ncn(C4CCCCC4)c3n2)c1	3.8	-19.5
CCc1nnc(-c2cc3ccccc3n2Cc2cccc(F)c2)o1	/	2.6
c1cncc(CNc2nc(-c3ccc(N4CCOCC4)nc3)nc3nc[nH]c23)c1	-1.5	58.5*
Nc1cccc(-c2cncc(C(=O)NCc3cccc(C(F)(F)F)c3)c2)c1	-2.9	-1.1
O=C(N/C(=C\c1cccnc1)C(=O)N1CCOCC1)c1ccco1	/	-3.0
O=c1[nH]ccc2c(S(=O)(=O)N3CCCNCC3)cccc12	-18.4	45.8*
CN1C[C@@H]2C[C@H]1CN2c1cc2c(cc1F)c(=O)c(C(=O)O)cn2C1CC1	/	-2.0
CC(NC(=O)C(NC(=O)C1OC2OC(C)(C)OC2C2OC(C)(C)OC12)C(C)C)C(=O)O (centres undefined)	/	-40.5
COc1cc(Nc2nc(-c3ccc(N4CCOCC4)nc3)ncc2C)cc(OC)c1OC	8.6	88.7*
O=C(Nc1ccc(-n2ncc3ccc(-c4nn[nH]n4)cc32)cc1)c1ccccc1	12.4	-0.5
O=C(NCc1cccnc1)c1ccc2nc(Br)sc2c1	11.5	44.7*
c1ccc(Nc2ccnc(Nc3ccncn3)n2)cc1	15.7	45.3*
CC(=O)Nc1ccc(Nc2ccnc(-c3ccc(N4CCOCC4)nc3)n2)cc1	2.2	38.1
CC(=O)Nc1ccc(Nc2nc(-c3ccc(C(=O)NC4CC4)cc3)nc3c2ncn3C2CCCCC2)cc1	-7.8	29.1
c1cc(-n2cnc(N3CCOCC3)n2)ccc1Nc1ncc2cc(-c3cn[nH]c3)ccc2n1	8.8	11.4
Cc1cc(C)c(S(=O)(=O)N(CC(=O)O)CC(=O)O)c(C)c1	/	1.4
